Compounds without any hit were thinned out: in the full panel of roughly 83,000, 20% have a hit.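 Note: values are percent growth. 100 is the growth of untreated cells, values between 100 and 0 indicate rising inhibition; between -100 and 0 indicates cell death.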 A number with no mark means an inactive call. Calls of active or inactive are those of the source. How the source made its calls: active means growth percent below 10; inactive means the rest.
Experiments:
Assay in all cases: NCI-60 one-dose screen, 48 h (100 = growth as untreated, 0 = no growth, -100 = all killed)
Settings in all cases: 10 µM unless noted
[1] = tested on: NCI-H23 lung
[2] = tested on: NCI-H226 lung
[3] = tested on: NCI-H322M lung
[4] = tested on: HOP-62 NSCLC
[5] = tested on: NCI-H460 lung
[6] = tested on: HOP-92 NSCLC
[7] = tested on: NCI-H522 lung
[8] = tested on: A549/ATCC NSCLC
[9] = tested on: 786-0 renal
[10] = tested on: COLO 205 colon

| Structure (SMILES) | growth [1] | growth [2] | growth [3] | growth [4] | growth [5] | growth [6] | growth [7] | growth [8] | growth [9] | growth [10] |
| --- | --- | --- | --- | --- | --- | --- | --- | --- | --- | --- |
| N#Cc1ccc(O)c(C2=NCC(c3ccc(-c4ccccc4)cc3)O2)c1 (stereo not given) | 27.8% | 29.8% | 33% | 2.79% (active) | 1.31% (active) | 35% | -8.42% (active) | 2.62% (active) | 20.1% | 1.08% (active) |
| O=C(/C=C/c1ccccc1)c1ccc(-n2cc(CN3CCN(c4cc5c(cc4F)c(=O)c(C(=O)O)cn5C4CC4)CC3)nn2)cc1 | 79.7% | 73% | 84.4% | 79.6% | 76.1% | 79.6% | 80.1% | 88.9% | 54.2% | 108% |
| O=C(O)c1cn(C2CC2)c2cc(N3CCN(C(=O)N/N=C/c4cccc5ccccc45)CC3)c(F)cc2c1=O | 93.9% | 94.3% | 101% | 95.2% | 106% | 97.2% | 81% | 106% | 71.7% | 114% |
| Cc1nc2ccccc2c(/C=C/c2ccc(F)cc2)c1C(=O)/C=C/c1ccccc1 | 20.7% | 50.6% | 37.7% | -4.45% (active) | -41.9% (active) | 50.6% | 5.78% (active) | 25% | 24.1% | 10.5% |
| CN(C)c1ccc(CNCCO)cc1 | 107% | 91.9% | 104% | 76.3% | 105% | 75.1% | 43.5% | 76% | 86.1% | 85.7% |
| Cc1cc(NCCCNc2ccnc3cc(Cl)ccc23)nc(Nc2ccc(C(=O)N3CCCCC3)cc2)n1 | 52.5% | 108% | 17.8% | 73.8% | 9.68% (active) | 83.8% | -11.6% (active) | 20.5% | -29.5% (active) | -32.1% (active) |
| O=c1oc2c(cc1-c1ccccc1)c[n+]([O-])c1ccccc21 | 101% | 93.5% | 104% | 99.2% | 98% | 86.4% | 98.9% | 98% | 90.3% | 102% |
| C=C(C)[C@@H]1CC[C@]2(COC3CCCCO3)CC[C@]3(C)[C@H](CC[C@@H]4[C@@]5(C)C=C(C=O)C(=O)C(C)(C)[C@@H]5CC[C@]43C)[C@@H]12 (stereo not given in full) | -58.9% (active) | 1.68% (active) | 8.97% (active) | -68% (active) | -47.2% (active) | -91.6% (active) | -75% (active) | -63.5% (active) | -86.2% (active) | -32% (active) |
| COc1cc(-c2nccc3[nH]c(-c4cccc5[nH]ccc45)nc23)cc(OC)c1OC | 26.8% | 34% | 64% | 12.2% | 7.17% (active) | -2.13% (active) | -15.7% (active) | 17.3% | 7.27% (active) | -62.9% (active) |
| O=c1cc(CNc2cc(F)cc(F)c2)c2ccc(I)cc2[nH]1 | 46.3% | 68.6% | 48.3% | 37.5% | 18.5% | 54% | 15.6% | 38.6% | 43.7% | 33.7% |
| CCN(CC)CCCC(Cc1ccccc1)Nc1c2ccc(Cl)cc2nc2ccc(OC)cc12 (stereo not given) | 67.1% | 84.4% | 9.3% (active) | 67.3% | 28.6% | -4.73% (active) | 1.88% (active) | 39.3% | -22.6% (active) | -42.3% (active) |
| COc1ccc2c(c1)oc1c(C)c3c(c(C)c12)C(=O)N(CCOS(C)(=O)=O)C3=O | 94.2% | 106% | 96.7% | 103% | 94% | 113% | 87.7% | 109% | 95.2% | 107% |
| COC(=O)[C@@]1(C)CC[C@]2(C)CC[C@]3(C)C4=CC=C5C(=CC(=O)C(O)=C5C)[C@]4(C)[C@@H](O)C[C@@]3(C)[C@@H]2C1 | 49.2% | 98.7% | 96.8% | 89.7% | 63.6% | -3.8% (active) | -24.2% (active) | 88.3% | -30.3% (active) | 12.8% |
| COc1ccc(Nc2ncc(I)c(NCCCNC(=O)C3CCC3)n2)cc1 | 8.39% (active) | 5.32% (active) | 6.78% (active) | -21.3% (active) | 8.88% (active) | -7.19% (active) | 52.2% | -37.6% (active) | 9.69% (active) | -59.3% (active) |
| FC(F)(F)c1[nH]ncc1-c1nc2ccc3[nH]ncc3c2c2c1CCCC2 | 7.15% (active) | 10.1% | 3.13% (active) | 1.07% (active) | 5.86% (active) | 31.2% | -16.9% (active) | 0.818% (active) | -23.8% (active) | -8.58% (active) |
| Cc1c(O)cc(-c2cnc(N/N=C/c3ccccc3)s2)c(O)c1C | 97.7% | 92.4% | 97.6% | 107% | 102% | 92.6% | 82.3% | 94.1% | 117% | 111% |
| CC1=C(Cl)C(=O)c2cc(C)ccc2C1=O | 100% | 86.3% | 94.4% | 105% | 115% | 88.5% | 93% | 101% | 102% | 114% |
| CC(O)Cc1c[nH]c(=O)[nH]c1=O (stereo not given) | 102% | 109% | 132% | -56.4% (active) | 103% | 111% | 110% | 93.7% | 109% | -66.5% (active) |
| CCCN(CCSSCCNc1nc(N(C)O)nc(N(C)O)n1)c1nc(N(C)O)nc(N(C)O)n1 | 84% | 82.6% | 44.5% | 24.5% | 28.4% | 58.3% | 65.1% | 48% | 70% | 24.2% |
| Cn1cc(-c2csc(-c3cn(C)c4ccccc34)n2)c2cnccc21 | 83.2% | 112% | 66.6% | 42.1% | -46.2% (active) | 55.5% | 16.7% | 15.3% | -87.9% (active) | -68% (active) |
| Cc1cccc(N=Nc2cccc(C)c2)c1 | 92.5% | 100% | 98.5% | 104% | 102% | 85.9% | 97.4% | 104% | 116% | 111% |
| N#Cc1c(-c2ccc(Br)cc2)nc2c(N=Nc3ccc(S(N)(=O)=O)cc3)c(N)nn2c1N | 63.7% | 66.2% | 74.7% | 52.2% | 37.1% | 31.5% | 38.6% | 68.4% | 69.9% | 25.5% |
| N[C@@H]1CCC[C@H]1NCCCCN1C(=O)c2cccc3cc([N+](=O)[O-])cc(c23)C1=O | 39.3% | 11% | 41.2% | 31.7% | 6.71% (active) | 34.5% | 40.6% | 22.4% | 25% | 22.8% |
| CC(=O)c1sc(-c2ccc(F)cc2)cc1O | 96.4% | 103% | 98.3% | 111% | 108% | 102% | 99.2% | 97.2% | 96.7% | 116% |
| CCN(CC)C(=O)C1=C(C)NC(=O)NC1c1ccc2c(c1)OCO2 (stereo not given) | 103% | 100% | 109% | 105% | 106% | 109% | 96.6% | 106% | 106% | 114% |
| CC1=C2CC/C(C)=C/CC[C@]3(C)O[C@H]3CC/C(C)=C/[C@H]2OC1 | 97.3% | 109% | 101% | 107% | 107% | 94.6% | 87% | 90.5% | 92% | 104% |
| O=c1oc2c(cnc3ccccc32)cc1-c1cccc(Cl)c1 | 101% | 96.2% | 104% | 113% | 106% | 81.7% | 101% | 104% | 106% | 118% |

Reference: PubChem BioAssay (NCI)
